Assay results reported in the supplement of paper PMC12645437, “Orthogonal IMiD-Degron Pairs Induce Selective Protein Degradation in Cells” (ACS Chemical Biology, 2025).
Over roughly 8,300 sequences, “log2 fold change of degron read counts, EGFP-low vs EGFP+ sorted cells (limma voom), compound-induced degradation” has its median near -1.1; the highest 2% begin near 3.2. Shown is part of a subset that was picked to be rich in the highest values.

T1: CRBN, Q96SW2
T1 chain: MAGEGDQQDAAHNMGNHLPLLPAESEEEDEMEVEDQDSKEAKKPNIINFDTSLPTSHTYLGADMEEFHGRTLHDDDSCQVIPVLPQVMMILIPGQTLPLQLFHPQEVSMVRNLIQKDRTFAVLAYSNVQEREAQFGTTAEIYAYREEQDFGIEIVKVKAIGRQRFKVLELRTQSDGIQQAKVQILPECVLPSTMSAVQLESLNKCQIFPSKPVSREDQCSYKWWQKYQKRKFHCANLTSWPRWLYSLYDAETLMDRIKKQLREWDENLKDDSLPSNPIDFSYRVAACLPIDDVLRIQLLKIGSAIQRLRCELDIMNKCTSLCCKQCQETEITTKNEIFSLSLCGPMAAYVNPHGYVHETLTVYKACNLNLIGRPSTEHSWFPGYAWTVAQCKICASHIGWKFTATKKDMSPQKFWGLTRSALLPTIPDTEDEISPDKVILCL

B1: 46F_47V_49E_50V_52G_53A_54W_55F_67L_, Q9UKT9 (peptide)
chain: FVCEVCGAWFTQKGNLLRHIKL
B2: 46F_47L_49D_50Q_52G_53A_54M_55F_67L_, Q9UKT9 (peptide)
chain: FLCDQCGAMFTQKGNLLRHIKL
B3: 46F_47I_49N_50Q_52G_53R_54A_55F_67L_, Q9UKT9 (peptide)
chain: FICNQCGRAFTQKGNLLRHIKL
B4: 46F_47G_49N_50Q_52G_53A_54H_55F_67L_, Q9UKT9 (peptide)
chain: FGCNQCGAHFTQKGNLLRHIKL
B5: 46F_47R_49E_50I_52G_53H_54Q_55F_67L_, Q9UKT9 (peptide)
chain: FRCEICGHQFTQKGNLLRHIKL
B6: 46F_47Q_49D_50V_52G_53A_54C_55F_67L_, Q9UKT9 (peptide)
chain: FQCDVCGACFTQKGNLLRHIKL
B7: 46F_47L_49S_50V_52G_53H_54L_55F_67L_, Q9UKT9 (peptide)
chain: FLCSVCGHLFTQKGNLLRHIKL
B8: 46L_47R_49P_50I_52G_53F_54Q_55C_67L_, Q9UKT9 (peptide)
chain: LRCPICGFQCTQKGNLLRHIKL
B9: 46L_47M_49P_50I_52G_53F_54Q_55C_67L_, Q9UKT9 (peptide)
chain: LMCPICGFQCTQKGNLLRHIKL
B10: 46L_47D_49P_50I_52G_53F_54Q_55C_67L_, Q9UKT9 (peptide)
chain: LDCPICGFQCTQKGNLLRHIKL
B11: 46L_47I_49P_50I_52G_53F_54Q_55C_67L_, Q9UKT9 (peptide)
chain: LICPICGFQCTQKGNLLRHIKL
B12: 46L_47T_49P_50I_52G_53F_54Q_55C_67L_, Q9UKT9 (peptide)
chain: LTCPICGFQCTQKGNLLRHIKL
B13: 46L_47F_49P_50I_52G_53F_54Q_55C_67L_, Q9UKT9 (peptide)
chain: LFCPICGFQCTQKGNLLRHIKL
B14: 46L_47K_49P_50I_52G_53F_54Q_55C_67L_, Q9UKT9 (peptide)
chain: LKCPICGFQCTQKGNLLRHIKL
B15: 46L_47C_49P_50I_52G_53F_54Q_55C_67L_, Q9UKT9 (peptide)
chain: LCCPICGFQCTQKGNLLRHIKL
B16: 46L_47W_49P_50I_52G_53F_54Q_55C_67L_, Q9UKT9 (peptide)
chain: LWCPICGFQCTQKGNLLRHIKL
B17: 46L_47Y_49P_50I_52G_53F_54Q_55C_67L_, Q9UKT9 (peptide)
chain: LYCPICGFQCTQKGNLLRHIKL
B18: 46L_47N_49P_50I_52G_53F_54Q_55C_67L_, Q9UKT9 (peptide)
chain: LNCPICGFQCTQKGNLLRHIKL
B19: 46L_47Q_49P_50I_52G_53F_54Q_55C_67L_, Q9UKT9 (peptide)
chain: LQCPICGFQCTQKGNLLRHIKL

Target: T1, CRBN, Q96SW2
Assay: log2 fold change of degron read counts, EGFP-low vs EGFP+ sorted cells (limma voom), compound-induced degradation; higher = more compound-induced degradation of the degron-EGFP fusion; degrons are variants of IKZF1/3 zinc finger 2; compound dose not given here
Conditions: Jurkat, 18 h
[1] = compound: compound 19 (5-tert-butyl-thalidomide)
[2] = compound: compound 22 (5-morpholino-thalidomide)
[3] = compound: compound 33 (diphenyl IMiD analogue)
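Also: pooled lentiviral library of zinc finger degron-EGFP fusions in mCherry-positive Jurkat cells, FACS-sorted after compound exposure, with degron abundance counted by next-generation sequencing.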

Sequence | log2 fold change of degron read counts [1] | log2 fold change of degron read counts [2] | log2 fold change of degron read counts [3] | log2 fold change of degron read counts (compound: thalidomide)
B1 | -1.7 | -0.89 | 0.622 | 0.0931
B2 | -3.11 | -2.68 | -1.79 | -2.7
B3 | -2.99 | -3.18 | -3.02 | -2.57
B4 | -2.35 | -2.82 | -1.79 | -2.17
B5 | -3.28 | -3.74 | -2.48 | -2.14
B6 | -1.14 | 1.47 | 0.493 | 3.01
B7 | -2.16 | -2.42 | -2.1 | -2
B8 | 0.722 | 0.186 | 1.12 | 1.62
B9 | 0.282 | 1.65 | 2.68 | 2.37
B10 | 0.742 | 0.239 | 0.58 | 1.8
B11 | 0.317 | 2.57 | 2.11 | 2.94
B12 | 0.773 | 2.5 | 2.25 | 2.88
B13 | 3.36 | 3.29 | 2.33 | 2.04
B14 | -0.0362 | -1.47 | -1.46 | 0.648
B15 | 2.04 | 2.42 | 2.76 | 2.48
B16 | 3.21 | 3.52 | 2.81 | 1.97
B17 | 3.45 | 3.56 | 2.59 | 1.87
B18 | 1.88 | 1.12 | 0.537 | 1.19
B19 | 1.01 | 1.71 | 1.77 | 3.45
